Bioassay records: PubChem, several laboratories
KKLEB tox – counter-screen for CF NF-kB inhibitors: cytotoxicity. KKLEB CF airway cells viability, ATPlite luminescence, overnight; active compounds read low; cells stimulated with P. aeruginosa culture filtrate. hit rate 0.36% among 360,000. AID 602141. activity change (cytotoxicity), % at 5 µM;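 active = corrected activity change at or below -50% at 5 µM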
TRPM1 prom inh – inhibitors of MITF-driven TRPM1 promoter in melanoma cells; SK-MEL-5 TRPM1 promoter luciferase, 24 h; hit rate 0.83% among 330,000; inhibition, % at 12.5 µM;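 active = mean inhibition across replicates of 60% or more, whatever share of single replicates reaches that level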
Peg3 prom inh – reduces Peg3 promoter-driven luciferase expression in HeLa. inhibition, % at 20 µM. hit rate 1.7% among 360,000. AID 588405. HeLa PEG-Prom luciferase reporter, luminescence, overnight;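 active = inhibition of at least 50% at 20 µM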
Shn3 3UTR inh – inhibitors of Schnurri-3 3'UTR reporter in osteoblasts. AID 588674. Clone20 osteoblast Shn3 3'UTR firefly luciferase, 24 h. hit rate 0.52% among 360,000. inhibition, % at 12.5 µM;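 active = mean inhibition of at least 75% with every replicate also reaching 75%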;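 also: 0% = median of neutral control wells and 100% = pilot-screen positive control compound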
HIF-2a block – HIF-2a inhibition | 786-0 RCC cells HIF-2a reporter, luciferase luminescence, overnight | inhibition, % at 18.8 µM | hit rate 0.72% among 360,000 | AID 624352;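 active = inhibition of the luminescence signal of 40% or more relative to plate controls, in a single-dose primary screen at 18.75 µM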
CF NFkB inh – inhibitors of cystic fibrosis induced NF-kB. KKLEB NF-kB-GFP reporter, PAF-induced, GFP fluorescence overnight. hit rate 0.86% among 360,000. inhibition, % at 5 µM;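 active = at least 50% inhibition at 5 µM, scaled per plate between neutral and stimulator controls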;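 also: PAF is a Pseudomonas aeruginosa culture filtrate used as stimulus; plate controls were PAF-stimulated DMSO wells for no effect and unstimulated DMSO wells for full effect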
CF NFkB inh conf – CF NF-kB inhibition confirmation, single concentration; shares compounds with CF NFkB inh; KKLEB CF airway cells, PAF-induced NF-kB-GFP fluorescence, overnight; inhibition, % at 5 µM; hit rate 64% among 1,300; AID 602472; in the data active = inhibition above about 40%;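 also: stimulus PAF is a Pseudomonas aeruginosa filtrate and not platelet activating factor; plate controls were DMSO wells with stimulus for no effect and unstimulated DMSO wells for full effect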
* marks the source's active call; other numbers are inactive results; ? = inconclusive; · = not tested or not shown. Only some compounds are listed: those with a hit (about 2.8% of all), similar ones and a draw of the others.

SMILES	KKLEB tox	TRPM1 prom inh	Peg3 prom inh	Shn3 3UTR inh	HIF-2a block	CF NFkB inh	CF NFkB inh conf
Oc1c(C(c2ccccc2)N2CCCCC2)ccc2ccccc12 (stereo not drawn)	-31.1	·	19.9	-4.1	11.0	68.1*	26.8
COCc1cc(S(=O)c2ccc(Cl)cc2)nc(C)n1 (stereo not drawn)	0.0	16.7	33.6	-20.5	28.6	87.2*	82.8*
CC(C)C[C@@H](CN)NC(=O)c1nc[nH]c1C(=O)N[C@@H](C)C(=O)CNC[C@H](C)NC(=O)c1nc[nH]c1C(=O)N[C@@H](CC(=O)O)C(=O)O	-6.1	-17.7	-16.6	-0.4	-7.7	14.4	·
CN(Cc1cccc2cnccc12)C(=O)c1cc(COc2ccc(F)cc2F)on1	3.0	-0.6	15.1	79.7	-11.5	-17.3	·
CC(=O)c1ccc(-n2c(C)c(C(C)=O)c3cc(O)ccc32)cc1	16.5	-2.3	17.6	34.1	13.0	55.6*	66.3*
O=C(CC12CC3CC(CC(C3)C1)C2)Nc1nncs1	-5.0	2.3	36.3	7.0	18.9	50.4*	60.8*
Cc1ccc2[nH]cc(C(=O)CN3CCN(C)CC3)c2c1	3.1	-1.0	5.0	-5.8	2.2	-1.3	·
CC1(C)CC(NC(=O)C(Cl)(Cl)Cl)CC(C)(C)N1	-2.5	2.8	9.1	-4.3	22.0	10.1	·
O=C(COC(=O)c1c2c(nc3ccccc13)CCN(Cc1ccccc1)C2)Nc1c(F)cccc1F	-5.0	6.7	50.3*	25.7	7.0	74.9*	75.9*
CC(C)(C)c1nc(NC(=O)Nc2ccccc2)sc1Br	-48.9	-64.9	-198.0	-0.4	-299.1	69.1*	64.8*
CCn1c(=O)cc(C(=O)OC)sc1=Nc1ccc(F)c(F)c1	-20.8	-17.7	64.9*	-13.6	11.2	50.5*	23.7
COc1ccc(COc2cc(-c3cccc(OC)c3)nc3ccc(NC(=O)c4cccnc4)cc23)cc1	-17.0	4.0	54.0*	10.3	16.6	80.4*	91.6*
O=C(CC1Nc2ccccc2NC1=O)Nc1ccc2c(c1)OCO2 (stereo not drawn)	5.1	3.9	-53.8	-24.7	-198.5	-10.2	·
COc1ccc2ncn(-c3ccccc3)c2c1	-6.1	-38.3	-3.3	6.4	12.2	58.5*	57.0*
COc1cc(O)cc2cc3c(c(O)c12)C(=O)CC(C)(O)O3 (stereo not drawn)	3.9	·	-65.7	-12.0	-13.8	59.5*	52.3*
Cc1ccc2sc(N(CCCN(C)C)C(=O)c3ccc(S(=O)(=O)N4CCOCC4)cc3)nc2c1C	-5.3	-7.5	-25.6	-18.6	14.2	19.6	·
C=CCN1c2ccccc2Sc2cnccc21	-10.8	·	35.3	26.6	5.1	79.6*	90.8*
CN1CCN(c2ccc(NC(=O)c3cc4ccccc4o3)cc2)CC1	-7.5	1.2	-254.7	-78.9	-171.7	16.1	·
Cc1ccc(NC2=C/C(=N/S(=O)(=O)c3cccs3)c3ccccc3C2=O)cc1C	-13.8	-22.4	-63.7	-4.7	-40.0	46.6	·
CC(=O)Nc1ccc(NC(=O)CCc2nc3sc4c(c3c(=O)[nH]2)CCCC4)cc1	-7.8	5.1	6.4	-4.2	11.0	13.4	·
Nc1cccc2c1C(=O)N(C(=O)/C=C/c1ccc(F)cc1)C2=O	-23.9	41.9	102.2*	43.9	28.9	64.6*	15.0
CCN1CCN(Cc2ccc(NC(=O)c3ccc(C)c(NC(=O)C(=O)c4c[nH]c5ccccc45)c3)cc2C(F)(F)F)CC1	-9.6	82.4*	96.8*	?	11.3	70.4*	70.8*
COc1ccc(CCNC(=O)c2ccc3nc(N4CCCCC4)sc3c2)cc1OC	-11.0	·	-15.6	-18.2	-114.1	11.4	·
CCc1ccc(C(=O)N/N=C/c2cccc3ccccc23)nc1	-3.1	-52.6	-195.5	-69.6	-229.8	-8.7	·
O=C(Nc1ccc(Oc2ccc(NC(=O)Nc3ccc([N+](=O)[O-])cc3)cc2)cc1)Nc1ccc([N+](=O)[O-])cc1	1.2	26.2	46.3	81.9	-3.4	52.5*	61.3*
SMILES	KKLEB tox	TRPM1 prom inh	Peg3 prom inh	Shn3 3UTR inh	HIF-2a block	CF NFkB inh	CF NFkB inh conf
C/C(=N/NC(=O)c1cc(-c2cccc([N+](=O)[O-])c2)n[nH]1)c1cccc(O)c1	-12.2	0.3	12.3	-11.0	13.8	56.6*	36.8
Cc1ccc(CCC(=O)Nc2ncc(Cc3cccc(Cl)c3Cl)s2)o1	-32.4	27.4	31.4	17.1	31.1	52.2*	78.4*
O=C(c1nnsc1S(=O)(=O)c1ccc(Cl)cc1)N1CCOCC1	-32.7	73.4*	95.0*	95.2*	31.6	90.5*	95.6*
CCN(CC)CCNC(=O)c1ccc(NC(=O)C2CCN(c3ncnc4sc(C)c(C)c34)CC2)cc1	-17.8	-30.7	79.6*	-7.8	28.3	54.6*	56.0*
COc1ccc2cc3c(N)nn(C(=O)c4cccc(F)c4)c3nc2c1	-2.5	-5.3	7.6	1.9	3.6	49.5	·
O=C(CCc1ccccc1)N=C1SC2CS(=O)(=O)CC2N1Cc1ccccc1 (stereo not drawn)	-9.1	10.0	6.7	-1.6	2.3	50.2*	22.3
COc1ccccc1OC(=O)c1cc2ccccc2oc1=O	3.5	-8.7	-4.3	1.5	8.2	-7.6	·
Cc1ccc(N(CC(=O)N2CCN(Cc3ccccc3)CC2)S(C)(=O)=O)cc1C	16.4	3.2	12.7	6.3	4.0	-10.8	·
CCC(CC)c1nnc(NC(=O)c2cccc(S(=O)(=O)N3CCc4ccccc43)c2)s1	-1.1	8.9	9.4	8.6	2.7	4.8	·
COc1ccc(-c2ccc(CN3C(CC(C)C)C(=O)N(Cc4cn(Cc5ccco5)nn4)CCS3(=O)=O)cc2)cc1OC (stereo not drawn)	1.5	·	-5.5	-8.0	9.7	31.3	·
COc1cc(C(=O)Oc2c(OC)cc(C(=S)N3CCOCC3)cc2OC)cc(OC)c1OC	0.3	19.5	15.9	-12.0	19.5	4.8	·
Cc1ccc2oc(=O)c3cnn(CC(=O)Nc4cc(-c5cccc(F)c5)no4)c3c2c1	-42.3	·	19.7	17.9	-0.7	52.9*	16.4
CC1CCN(CC2C(=O)O[C@@H]3C[C@@]4(C)CCC[C@H](C)C4=C[C@H]23)CC(C)(C)C1 (stereo partly drawn)	-20.8	74.2*	-17.4	-6.9	-16.2	83.5*	33.7
CC(C)C1C(=O)N(Cc2cn(Cc3ccco3)nn2)CCS(=O)(=O)N1Cc1ccc(-c2ccccc2)cc1 (stereo not drawn)	5.1	·	-8.4	28.7	-18.8	32.3	·
Cc1ccc(NC(=O)c2ccccc2NS(=O)(=O)c2ccc(Cl)s2)cc1S(=O)(=O)N1CCOCC1	-49.3	21.2	-17.2	25.5	-7.8	56.8*	79.7*
O=S(=O)(Nc1c(F)cccc1F)c1ccc(Cl)nc1	5.1	4.4	-3.8	20.1	23.2	9.3	·
CC(C)(C)NCCC(O)c1cc(C(F)(F)F)nc2c(C(F)(F)F)cccc12 (stereo not drawn)	-18.0	-0.5	41.9	13.9	-14.1	15.8	·
